Shown is part of a subset that was picked to be rich in hits.
ROC1-CUL1 inh: blocks human RBX1-Cullin-1 di-ubiquitin formation; P62877+Q13616; in vitro K48 di-Ub FRET, acceptor:donor ratio, 45 min; inhibition, % at 10 µM; 0.6% of 140,000 active; AID 1347404; in the data active = inhibition above about 25%
Target sequence (P62877 whole entry, looked up): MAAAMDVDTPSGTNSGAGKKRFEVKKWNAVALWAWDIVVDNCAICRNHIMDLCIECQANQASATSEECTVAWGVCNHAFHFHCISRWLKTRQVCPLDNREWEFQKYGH
Target sequence (Q13616 whole entry, looked up): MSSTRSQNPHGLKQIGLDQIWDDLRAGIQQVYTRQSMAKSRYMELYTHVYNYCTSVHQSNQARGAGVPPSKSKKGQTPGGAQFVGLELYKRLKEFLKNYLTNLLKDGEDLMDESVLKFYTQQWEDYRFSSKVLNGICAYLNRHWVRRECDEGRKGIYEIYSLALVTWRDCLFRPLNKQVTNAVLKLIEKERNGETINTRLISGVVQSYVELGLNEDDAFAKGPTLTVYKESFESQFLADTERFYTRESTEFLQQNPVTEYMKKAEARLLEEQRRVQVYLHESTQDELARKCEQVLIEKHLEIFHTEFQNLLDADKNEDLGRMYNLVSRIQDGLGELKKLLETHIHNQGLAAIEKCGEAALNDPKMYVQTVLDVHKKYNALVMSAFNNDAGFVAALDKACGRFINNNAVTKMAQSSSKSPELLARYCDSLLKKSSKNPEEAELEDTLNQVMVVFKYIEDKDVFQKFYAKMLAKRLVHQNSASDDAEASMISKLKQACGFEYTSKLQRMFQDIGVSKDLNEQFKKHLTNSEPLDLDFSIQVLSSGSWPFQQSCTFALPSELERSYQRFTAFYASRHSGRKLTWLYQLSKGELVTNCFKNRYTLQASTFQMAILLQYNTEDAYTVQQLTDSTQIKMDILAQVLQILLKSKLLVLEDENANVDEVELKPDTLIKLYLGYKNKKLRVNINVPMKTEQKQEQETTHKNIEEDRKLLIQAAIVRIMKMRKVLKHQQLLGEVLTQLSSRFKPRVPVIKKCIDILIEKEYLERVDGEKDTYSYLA
Of the large screens only hits and unclear results are named; the others gave an inactive call.

CCc1ccccc1C1C(=O)c2ccccc2C1=O	none
COc1cc(/C=C2\SC(=S)N(Cc3ccccc3)C2=O)ccc1OCC(=O)O	none
COc1ccc(-c2ccccc2)cc1NC(=O)Cn1ncc(N(C)C)cc1=O	none
COc1cc(C(c2c(C)[nH][nH]c2=O)c2c(C)[nH][nH]c2=O)ccc1OC(=O)c1ccccc1F	none
COc1ccc(/C=C2/CCc3ccccc3C2=O)cc1S(=O)(=O)O	none
Nc1ccc2ccc3cccnc3c2n1	none
CCn1ncc(/C=C/C(=O)c2ccccc2)c1C	none
CCN=C1CC=CC=C(C(=O)/C=C/c2cccc(Cl)c2Cl)C1=O	ROC1-CUL1 inh 37.6
O=C1CCC(CCNCc2cc3c(cc2Cl)OCO3)N1CC(c1cccnc1)N1CCOCC1 (stereo not given)	none
O=C(CSc1nc2sc3c(c2c(=O)n1-c1ccccc1)CCC3)NCC1CCCO1 (stereo not given)	none
Cc1sc(N)c(C(=O)NCc2cccnc2)c1-c1ccccc1	none
Cc1nn(C(=O)c2ccccc2)c(C)c1S(=O)(=O)N1CCOCC1	none
CCn1cc(Cl)c(C(=O)N2N=C3/C(=C/c4cccs4)CC(C)CC3C2c2cccs2)n1 (stereo not given)	none
NC(=O)c1sc2nnc(-c3ccco3)c(-c3ccco3)c2c1N	none
COc1ccc(OC)c(NC(=O)c2c(NCc3sccc3C)sc3c2CCCCC3)c1	none
N#Cc1c(NC(=O)CSc2nnc(Cc3ccccc3)o2)sc2c1CCCC2	none
On1c(-c2ccccc2)c(C(c2ccc(Cl)cc2)N2CCOCC2)c2ccccc21 (stereo not given)	none
CCOc1ccc(S(=O)(=O)Nc2ccc(S(=O)(=O)Nc3cccc4ccccc34)cc2)cc1	none
O=C1N(C2Cc3ccccc3C2)C[C@@H]2C[C@@H](c3cccc4cnccc34)N3CCC[C@@]123	none
COc1cc(C=Nc2cccc([N+](=O)[O-])c2)ccc1Oc1ccc([N+](=O)[O-])cc1[N+](=O)[O-]	none
CCn1cc(C(=O)N2CCCC(C(=O)c3ccc4ccccc4c3)C2)cn1 (stereo not given)	ROC1-CUL1 inh 68
COc1ccc(CCNC(=S)Nc2cc(Cl)ccc2Cl)cc1OC	none
Cc1ccc(OCCCOc2cccc(/C=C3\C(=O)NN(c4ccccc4)C3=O)c2)cc1	ROC1-CUL1 inh 25.5
COCC(=O)Nc1cc(C(=O)N2CCC(c3ccncc3)CC2)c2c(c1)nc(C1CCC1)n2C	none
COc1ccc2nc(CCN(C)C(=O)CC3(c4ccccc4OC)CC(=O)N(C)C3=O)[nH]c2c1 (stereo not given)	none
OC1c2ccccc2CSc2sccc21 (stereo not given)	ROC1-CUL1 inh 49.2
CC1=C(C(=O)N2CCOCC2)C(c2ccc(C)cc2)n2ncnc2N1 (stereo not given)	none
O=C(O)c1ccc(N2N=C(c3ccccc3)/C(=C/c3ccccc3)C2=O)cc1	none
CCOc1ccc2nc(N)sc2c1	none
CCCN1CC=C2C(C#N)C(=N)C(C#N)(C#N)[C@H](c3ccc(-c4ccccc4)cc3)C2C1 (stereo not given in full)	none
N#Cc1ccc(-c2ccc(/C=C3\SC(=Nc4ccccc4)N(Cc4ccco4)C3=O)o2)cc1	ROC1-CUL1 inh 53
Cc1csc(SCC(=O)N2CCc3c(cnc(C)c3CNS(=O)(=O)c3cccs3)C2)n1	none
Cc1cccc(N2CCN(C(=O)Nc3ccc(F)cc3)CC2)c1	none
O=C(C1CCOCC1)N1CCCC(CCc2cccc(C(F)(F)F)c2)C1 (stereo not given)	none
COc1ccccc1NC(=O)c1c(NCc2ccc(C)o2)sc2c1CCCCC2	none
CCC(=O)c1nc2c(N)nc(N(C)C)nc2nc1SC	none
CCc1ccccc1N1CCN(S(=O)(=O)CC23CCC(CC2=O)C3(C)C)CC1 (stereo not given)	none
COc1ccc(S(=O)(=O)N(CC(=O)NC(C)c2ccccc2)c2ccc(C)cc2)cc1OC (stereo not given)	none
COc1ccc(N=C2NC(=O)/C(=C/c3ccc(OCc4cccc(C(=O)O)c4)c(OC)c3)S2)cc1	none
N#CC1=c2s/c(=C\c3ccc(-c4ccccc4)o3)c(=O)n2C(=N)C(C#N)C1c1ccc(-c2ccccc2)o1 (stereo not given)	ROC1-CUL1 inh 56
Cc1cccc(C)c1NC(=O)c1sc2nc3c(cc2c1N)CN(C)CC3	none
CCN=C1CC=CC=C(C(=O)/C=C/c2ccccc2OCC)C1=O	none
Cc1cccc2c1OC(=O)C(C(c1ccc(N(C)C)cc1)C1C(=O)Oc3c(C)cccc3C1=O)C2=O (stereo not given)	ROC1-CUL1 inh 91.6
COc1cc(/C=C2/C(=O)NN(c3ccc(C)c(Cl)c3)C2=O)cc(Cl)c1O	none
CCOc1cc(/C=C2\C(=O)NN(c3ccc(C)c(Cl)c3)C2=O)c(Br)c(Br)c1O	ROC1-CUL1 inh 100.1
CCc1ccc(N2NC(=O)/C(=C/c3cccc(OC(C)=O)c3)C2=O)cc1	none
COc1ccc(CCNC(=S)Nc2c(Cl)cncc2Cl)cc1OC	none
O=C(c1ccc(Cl)cc1)N1N=C(c2ccccc2)CC1c1ccc2c(c1)OCO2 (stereo not given)	none
N#CC1=c2s/c(=C\c3ccccc3C(F)(F)F)c(=O)n2C(=N)C(C#N)C1c1ccccc1C(F)(F)F (stereo not given)	none
CC(=O)Oc1ccc(OC(C)=O)c2c1C(=O)C=CC2=O	ROC1-CUL1 inh 99.4
Cc1cccc(NC(=O)COc2ccc(Br)cc2C=C2C(=O)NC(=S)NC2=O)c1	none
COc1cccc(CNc2ccc(N3CCOCC3)cc2)c1OC	none
CC(=O)N1c2ccccc2C(=O)C1C (stereo not given)	none
O=C(NNC(=O)c1cc2cc(Br)ccc2oc1=O)c1ccncc1	none
CCC(Oc1cc(C)ccc1Cl)C(=O)NC1CCN(CC)CC1 (stereo not given)	none
CN1C(=O)C(=O)C2c3ccccc3C(=O)c3c(Cl)cc(Cl)c1c32 (stereo not given)	ROC1-CUL1 inh 33
CCCc1nn2c(N)c(C=C3C=C(Br)C=CC3=O)c(=O)nc2s1	none
COc1ccc(Cc2nc3ccc(C(=O)N4CCSCC4)cc3o2)cc1OC	none
